Among the test systems are SK-MEL-2 melanoma; SN12C renal; UO-31 renal; TK-10 renal; ACHN renal; CAKI-1 renal; A498 renal; CCRF-CEM leukemia; MOLT-4 leukemia; SR leukemia; OVCAR-8 ovarian; OVCAR-5 ovarian; SK-OV-3 ovarian; IGROV1 ovarian; OVCAR-3 ovarian; HS 578T breast; NCI/ADR-RES ovarian; RPMI-8226 leukemia; OVCAR-4 ovarian.
Holding throughout (experiment): NCI-60 one-dose screen, 48 h (100 = growth as untreated, 0 = no growth, -100 = all killed)
Conditions in all cases: 10 µM unless noted

This is part of a sample that, as a whole, favours compounds with a hit. Of some 83,000 tested, about 20% had one in any assay.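 How to read the values: 0–100, growth inhibition (40 = 60% inhibited); 0, no net growth; -100 to 0, cell death (-40 = 40% of starting cells died; -100 = all dead).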 Values without a mark were called inactive. Activity calls are given as the source filed them. Rule for the calls: active = growth percent below 10; inactive = the rest.

For `CCOC(=O)[C@H](CSSc1ncnc2cc[nH]c12)NC(=O)[C@@H](C)c1ccc2cc(OC)ccc2c1`, the growth with SK-MEL-2 melanoma was 23%; in the assay on SN12C renal it was 29.8%; with UO-31 renal it was 13.4%; with TK-10 renal, 13.8%; in the assay on ACHN renal, 24.9%; in the assay with CAKI-1 renal, 16%. Further, the growth is 49.9% with A498 renal; 12.7% in the assay on CCRF-CEM leukemia; 3.42% (active) with MOLT-4 leukemia; 18.9% in the assay on SR leukemia; 20.7% with OVCAR-8 ovarian; 27.3% in the assay with OVCAR-5 ovarian. The growth in the assay with SK-OV-3 ovarian is 8.34% (active); in the assay with IGROV1 ovarian, 41.3%; in the assay with OVCAR-3 ovarian, 25.4%; with HS 578T breast, 59%; in the assay with NCI/ADR-RES ovarian, 18.6%.

As for `Nc1c(C(=O)Nc2cccc(C(F)(F)F)c2)sc2nc3c(cc12)CCCCC3`, the growth with SK-MEL-2 melanoma was 39.4%; in the assay on SN12C renal, 2.78% (active); with UO-31 renal, -39.8% (active); with TK-10 renal, -16.2% (active); with ACHN renal it was -67.4% (active); in the assay on CAKI-1 renal it was 16.2%. The growth in the assay on A498 renal was -21.8% (active); in the assay with CCRF-CEM leukemia, 61.9%; in the assay on MOLT-4 leukemia, 83%; in the assay with SR leukemia, 33.3%; in the assay with OVCAR-8 ovarian it was 21.3%; with OVCAR-5 ovarian, 35.5%. The growth is -21.4% (active) in the assay on SK-OV-3 ovarian; -17.4% (active) in the assay on IGROV1 ovarian; 3.45% (active) in the assay on OVCAR-3 ovarian; 16.6% with HS 578T breast; 17.1% with NCI/ADR-RES ovarian.

With `CN(C)c1ccc(-c2ccc(-c3ccc(C(=N)N)cn3)o2)cc1`, the growth in the assay on SK-MEL-2 melanoma is -85.4% (active); with SN12C renal, -85.2% (active); in the assay on UO-31 renal, -69.4% (active); in the assay with TK-10 renal, -64.7% (active); in the assay with ACHN renal, -83.5% (active); with CAKI-1 renal it was -72.5% (active). In addition, the growth is -9.83% (active) in the assay on A498 renal; -2.2% (active) in the assay on CCRF-CEM leukemia; -52.1% (active) with MOLT-4 leukemia; -43.4% (active) in the assay on RPMI-8226 leukemia; -54.7% (active) with OVCAR-8 ovarian; -25% (active) in the assay on OVCAR-5 ovarian. In addition, the growth in the assay with OVCAR-4 ovarian was -17.3% (active); in the assay with SK-OV-3 ovarian, -24.4% (active); in the assay on IGROV1 ovarian it was -26.8% (active); with OVCAR-3 ovarian, -96.7% (active); in the assay on HS 578T breast, -19.7% (active); with NCI/ADR-RES ovarian it was 22.5%.

As for `COc1ccc(/C=C2\Oc3cc(OCCN4CCCC4)ccc3C2=O)c(OC)c1`, the growth is 101% with SK-MEL-2 melanoma; 92.2% in the assay on SN12C renal; 81.2% in the assay on UO-31 renal; 115% in the assay with TK-10 renal; 95.7% with ACHN renal; 92.4% in the assay with CAKI-1 renal. Besides, the growth was 88.5% in the assay on A498 renal; 86.7% in the assay with MOLT-4 leukemia; 19.6% with SR leukemia; 33.9% with RPMI-8226 leukemia; 96.2% in the assay with OVCAR-8 ovarian; 90.3% with OVCAR-5 ovarian. For the same compound, the growth was 97.6% in the assay on OVCAR-4 ovarian; 110% with SK-OV-3 ovarian; 99.3% in the assay on IGROV1 ovarian; 93.8% in the assay with OVCAR-3 ovarian; 98.5% in the assay on HS 578T breast; 91.9% with NCI/ADR-RES ovarian.

`Cc1ccc(S(=O)(=O)NCCCNc2nccc(-c3c(-c4ccccc4)nc4sccn34)n2)cc1`: the growth in the assay on SK-MEL-2 melanoma was 82.9%; with SN12C renal, 48.1%; with UO-31 renal, 33.9%; with TK-10 renal, 85.8%; in the assay with ACHN renal it was 37.7%; with CAKI-1 renal, 47.3%. Besides, the growth is 18.5% in the assay with CCRF-CEM leukemia; 43.5% in the assay with MOLT-4 leukemia; 33.9% in the assay on SR leukemia; 25.6% in the assay with RPMI-8226 leukemia; 37.9% with OVCAR-8 ovarian; 117% in the assay with OVCAR-5 ovarian. The growth in the assay with OVCAR-4 ovarian was 48.4%; in the assay on SK-OV-3 ovarian, 57.9%; with IGROV1 ovarian it was 35.7%; in the assay on OVCAR-3 ovarian, 38%; in the assay on HS 578T breast, 74.9%; in the assay on NCI/ADR-RES ovarian, 49%.

On to `CCN(C(=O)c1cc2ccccc2[nH]1)[C@H]1CCC[C@@H](NCc2ccc(OC)cc2)C1`, for which the growth in the assay on SK-MEL-2 melanoma was 100%; with SN12C renal, 92.2%; in the assay on UO-31 renal it was 66%; in the assay with TK-10 renal, 81%; with ACHN renal, 94.7%; with CAKI-1 renal, 96%. In addition, the growth with CCRF-CEM leukemia is 102%; in the assay on MOLT-4 leukemia it was 70.2%; in the assay with SR leukemia, 69.2%; with RPMI-8226 leukemia it was 86%; in the assay on OVCAR-8 ovarian, 100%; in the assay on OVCAR-5 ovarian it was 85.5%. In addition, the growth in the assay on OVCAR-4 ovarian was 83.3%; in the assay with SK-OV-3 ovarian, 96.6%; with IGROV1 ovarian, 85.4%; in the assay on OVCAR-3 ovarian, 89.6%; in the assay on HS 578T breast it was 89.3%; with NCI/ADR-RES ovarian, 88.4%.

For `Cc1oc2nc[nH]c(=O)c2c1C(=O)/C=C/c1ccc(Cl)cc1Cl`, the growth in the assay on SK-MEL-2 melanoma is 91.3%; in the assay on SN12C renal it was 67%; in the assay with UO-31 renal it was 67.6%; in the assay on TK-10 renal it was 123%; in the assay on ACHN renal it was 66.4%; in the assay with CAKI-1 renal, 46.1%. Besides, the growth is 94.3% in the assay on A498 renal; 86.8% in the assay with MOLT-4 leukemia; 33% in the assay on SR leukemia; 28.4% in the assay with RPMI-8226 leukemia; 45.4% with OVCAR-8 ovarian; 134% in the assay on OVCAR-5 ovarian. Besides, the growth in the assay on OVCAR-4 ovarian was 68.6%; in the assay with IGROV1 ovarian, 89.2%; in the assay with OVCAR-3 ovarian, 48.6%; in the assay with HS 578T breast it was 102%; in the assay with NCI/ADR-RES ovarian, 43%.

With `CCCC(C(=O)OCC)C(C)OC(=O)OCC` (stereo unspecified), the growth in the assay on SK-MEL-2 melanoma was 94.7%; in the assay on SN12C renal it was 101%; in the assay on UO-31 renal, 80.1%; with TK-10 renal, 98%; in the assay with ACHN renal it was 107%; in the assay on CAKI-1 renal, 96.3%. The growth in the assay with A498 renal was 118%; with MOLT-4 leukemia it was 89.8%; with SR leukemia, 87.6%; in the assay with OVCAR-8 ovarian, 96.4%; in the assay on OVCAR-5 ovarian it was 108%; with OVCAR-4 ovarian, 108%. Also, the growth in the assay with SK-OV-3 ovarian was 95.5%; with IGROV1 ovarian, 115%; with OVCAR-3 ovarian it was 103%; in the assay with NCI/ADR-RES ovarian, 105%.

In the case of `NC(=O)NC(=O)/C=C/C(=O)OCCCl`, the growth in the assay with SK-MEL-2 melanoma was 113%; in the assay with SN12C renal it was 104%; in the assay with UO-31 renal, 89.2%; with TK-10 renal, 72.1%; in the assay on ACHN renal, 79.9%; in the assay on CAKI-1 renal it was 99.6%. The growth was 103% in the assay with A498 renal; 96.9% in the assay on MOLT-4 leukemia; 96.8% in the assay with SR leukemia; 93.3% in the assay on RPMI-8226 leukemia; 90.7% in the assay on OVCAR-8 ovarian; 96.9% in the assay with OVCAR-5 ovarian. In addition, the growth in the assay with OVCAR-4 ovarian is 107%; in the assay on SK-OV-3 ovarian, 105%; with IGROV1 ovarian, 109%; with OVCAR-3 ovarian it was 106%; in the assay on NCI/ADR-RES ovarian it was 109%.

The record behind these values is PubChem BioAssay (NCI).
